Consider ten compounds from PubChem BioAssay (NCATS).

Results filed as inconclusive are left out. Activity calls are given as the source filed them. Unless noted, calls follow the shape of the dose curve; as a rule, active = well fitted curve in the direction sought with a large enough effect; inconclusive = small, poorly fitted or top-dose-only effect, or another doubt; inactive = no such curve, though single readings can be large; an effect the other way counts as inactive or inconclusive.

Test [1] addresses ATP-dependent 6-phosphofructokinase (Trypanosoma brucei brucei) (UniProt O15648). The test can be described thus: qHTS Assay to Find Inhibitors of T. brucei phosphofructokinase: hit validation (AID 492961).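 Also: luminescence reports ADP formed as PFK phosphorylates fructose-6-phosphate with ATP; series mostly up to about 51 µM; % is scaled to controls: 0 for no effect and ±100 for the full control effect.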 An outline of the steps:
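ADP-Glo luminescence read-out of ADP formed by 1.25 nM PFK from 0.1 mM ATP and 0.5 mM F6P (TEA pH 8.0, 45 min, RT). Compounds titrated; activity normalized to no-enzyme and full-enzyme controls.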

The target of test [2] is M-phase phosphoprotein 8 (Homo sapiens) (UniProt Q99549). Description: qHTS Validation Assay for Inhibitors for MPP8 Chromodomain Interactions with Methylated Histone Tails (AID 488949).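 Also: AlphaScreen signal from MPP8 chromodomain bound to biotinylated H3K9me3 peptide; top concentration of the series differs between compounds; % is scaled to controls: 0 for no effect and ±100 for the full control effect; nearly all actives have a fitted effect of over 55% in size.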 In short, it runs like this: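 AlphaScreen read-out: streptavidin donor and nickel chelate acceptor beads (final 10 ug/mL), 30 min in the dark at RT. Complex of 50 nM MPP8 and 50 nM b-H3(1-18)K9me3 peptide had been exposed to compounds for 30 min beforehand.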
Sequence of M-phase phosphoprotein 8 (Homo sapiens) (Q99549 whole entry, looked up): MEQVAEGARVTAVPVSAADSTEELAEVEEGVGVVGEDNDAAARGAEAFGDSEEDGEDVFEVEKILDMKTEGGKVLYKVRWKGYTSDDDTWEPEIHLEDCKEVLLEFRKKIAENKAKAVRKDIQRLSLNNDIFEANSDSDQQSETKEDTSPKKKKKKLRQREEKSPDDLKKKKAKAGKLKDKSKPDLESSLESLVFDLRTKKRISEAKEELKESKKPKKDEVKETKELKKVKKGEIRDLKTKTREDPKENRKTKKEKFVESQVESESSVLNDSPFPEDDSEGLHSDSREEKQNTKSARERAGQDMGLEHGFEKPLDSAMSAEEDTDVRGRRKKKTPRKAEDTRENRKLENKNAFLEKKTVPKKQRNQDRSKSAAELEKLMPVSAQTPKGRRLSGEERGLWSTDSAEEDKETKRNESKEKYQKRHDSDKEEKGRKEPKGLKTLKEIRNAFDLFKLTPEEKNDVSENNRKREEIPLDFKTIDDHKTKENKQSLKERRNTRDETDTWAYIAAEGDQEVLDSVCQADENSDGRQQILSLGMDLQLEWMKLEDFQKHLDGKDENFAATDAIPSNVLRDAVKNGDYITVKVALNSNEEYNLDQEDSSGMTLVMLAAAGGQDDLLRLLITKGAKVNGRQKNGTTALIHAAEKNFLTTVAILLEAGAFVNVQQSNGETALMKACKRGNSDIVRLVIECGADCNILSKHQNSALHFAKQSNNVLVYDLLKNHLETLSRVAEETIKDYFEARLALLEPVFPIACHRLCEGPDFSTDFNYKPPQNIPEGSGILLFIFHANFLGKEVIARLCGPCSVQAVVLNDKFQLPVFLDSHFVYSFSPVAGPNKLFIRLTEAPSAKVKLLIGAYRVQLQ
In general terms: In qHTS, concentration-response curves come from the screen itself.

The target in test [3] is Chromobox protein homolog 1 (Homo sapiens) (UniProt P83916). Description: qHTS Validation Assay for Inhibitors of HP1-beta Chromodomain Interactions with Methylated Histone Tails (AID 488953). Also: nearly all actives have a fitted effect of over 50% in size. Also: potency is read from the fitted curve at half-maximal effect. An outline of the steps: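 HP1-beta (50 nM) preformed 30 min with biotinylated H3(1-18)K9me3 peptide (50 nM) in PBS pH 7.4, 0.01% Tween-20. Compounds added for 30 min at room temperature. Complex disruption read by AlphaScreen with streptavidin donor/nickel chelate acceptor beads (10 ug/mL each).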
Sequence of Chromobox protein homolog 1 (Homo sapiens) (P83916 whole entry, looked up): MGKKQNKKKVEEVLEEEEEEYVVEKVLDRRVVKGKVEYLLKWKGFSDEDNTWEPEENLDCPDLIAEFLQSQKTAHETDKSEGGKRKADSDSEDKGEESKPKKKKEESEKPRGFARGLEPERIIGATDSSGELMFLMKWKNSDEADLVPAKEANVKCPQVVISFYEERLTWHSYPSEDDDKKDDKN

The target of test [4] is Methanococcus maripaludis chaperonin (MmCpn) (UniProt Q6LX38). The test can be described thus: High-Throughput Screening for Modulators of Cytosolic Chaperonin Activity: MmCpn Primary Screen (AID 488978). Also: 0% is about no effect. In short, it runs like this: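 ADP formation read by HTRF Transcreener, 665/590 nm emission after 320 nm excitation. Enzyme: archaeal chaperonin at 50 nM final; substrate ATP 30 uM final; 10 min, 37C, after 5 min compound preincubation at RT.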

The target in test [5] is Transient receptor potential cation channel subfamily V member 1 (Homo sapiens) (UniProt Q8NER1). Description: HTS Assay for Compounds that Act as Enhancers of the Vanilloid Receptor 1 (AID 488979). Also: 0% is about no effect. An outline of the steps: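 Calcium influx kinetics via Fluo-8 (480/520 nm) in TRPV1-expressing cells, 2000/well cultured overnight at 35.5C. Compound-alone read 3 min (agonist phase), followed by EC20 capsaicin challenge for 2 min (enhancer phase).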
Sequence of Transient receptor potential cation channel subfamily V member 1 (Homo sapiens) (Q8NER1 whole entry, looked up): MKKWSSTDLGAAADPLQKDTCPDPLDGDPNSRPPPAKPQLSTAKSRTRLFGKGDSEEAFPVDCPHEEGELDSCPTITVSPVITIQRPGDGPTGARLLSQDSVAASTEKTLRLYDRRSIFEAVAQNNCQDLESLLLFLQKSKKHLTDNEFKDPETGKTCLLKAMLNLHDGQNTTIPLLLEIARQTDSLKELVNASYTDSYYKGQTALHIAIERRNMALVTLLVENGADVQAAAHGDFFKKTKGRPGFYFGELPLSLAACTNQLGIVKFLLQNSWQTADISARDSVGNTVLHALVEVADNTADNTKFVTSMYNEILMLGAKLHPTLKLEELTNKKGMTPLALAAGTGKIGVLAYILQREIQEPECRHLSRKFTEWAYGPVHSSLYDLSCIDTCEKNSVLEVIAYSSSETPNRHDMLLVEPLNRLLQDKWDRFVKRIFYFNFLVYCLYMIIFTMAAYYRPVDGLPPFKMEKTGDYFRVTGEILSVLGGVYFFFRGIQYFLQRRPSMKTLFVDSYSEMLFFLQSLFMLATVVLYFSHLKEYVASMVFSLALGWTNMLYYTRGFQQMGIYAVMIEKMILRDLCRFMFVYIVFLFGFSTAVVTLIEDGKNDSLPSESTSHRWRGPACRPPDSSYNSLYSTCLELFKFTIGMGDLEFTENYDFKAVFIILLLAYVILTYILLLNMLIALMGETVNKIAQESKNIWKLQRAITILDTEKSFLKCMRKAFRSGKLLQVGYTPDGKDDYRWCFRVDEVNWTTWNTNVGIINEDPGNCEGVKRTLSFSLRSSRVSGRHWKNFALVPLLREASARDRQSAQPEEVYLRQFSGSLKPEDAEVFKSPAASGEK

For test [6], the target named is Thyrotropin receptor (Homo sapiens) (UniProt P16473). Description: qHTS Assay for Antagonists of the Thyroid Stimulating Hormone Receptor (AID 488980). Also: series mostly up to about 58 µM; 0% is about no effect. In short, it runs like this:
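TSHR-HEK293 cells; 70 uM RO 20-1724 PDE inhibitor; compound + EC80 TSH (4 nM final); anti-cAMP cryptate antibody/cAMP-d2 in lysis buffer, 30 min RT; HTRF 665/620 nm read.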

The target of test [7] is D(1A) dopamine receptor (Homo sapiens) (UniProt P21728). Description: HTS Assay for Allosteric Agonists of the Human D1 Dopamine Receptor: Primary Screen for Agonists (AID 488981). Also: potency is read from the fitted curve at half-maximal effect. As to activation: 0% is about no effect. An outline of the steps: (§1)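 Calcium flux in an inducible, force-coupled HEK293 Trex D1 line (overnight at 30 C): agonist mode is the 180 s kinetic read after compound; potentiator mode is the following 180 s read after dopamine at EC20.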
Sequence of D(1A) dopamine receptor (Homo sapiens) (P21728 whole entry, looked up): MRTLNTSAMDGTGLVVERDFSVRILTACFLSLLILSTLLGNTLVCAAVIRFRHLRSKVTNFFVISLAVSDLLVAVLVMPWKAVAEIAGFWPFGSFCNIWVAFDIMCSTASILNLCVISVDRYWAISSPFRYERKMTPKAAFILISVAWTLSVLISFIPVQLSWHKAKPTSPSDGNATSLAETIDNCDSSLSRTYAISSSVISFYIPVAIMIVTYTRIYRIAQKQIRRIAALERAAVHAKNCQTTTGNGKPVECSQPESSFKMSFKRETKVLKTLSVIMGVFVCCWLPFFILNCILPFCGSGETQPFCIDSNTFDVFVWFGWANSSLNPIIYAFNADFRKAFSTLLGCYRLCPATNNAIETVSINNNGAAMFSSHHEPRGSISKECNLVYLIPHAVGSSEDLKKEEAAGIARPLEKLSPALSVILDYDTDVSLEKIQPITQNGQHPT

Test [8] shares this target. The test can be described thus: HTS Assay for Allosteric Agonists of the Human D1 Dopamine Receptor: Primary Screen for Potentiators (AID 488982). Also: 0% is about no effect. An outline of the steps: as §1
For test [9] the target is unchanged. Description: HTS Assay for Allosteric Agonists of the Human D1 Dopamine Receptor: Primary Screen for Antagonists (AID 488983).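 Also: calcium flux response to an EC80 dopamine challenge measured with no-wash dye; % is scaled to controls: 0 for no effect and ±100 for the full control effect; nearly all actives have a fitted effect of over 65% in size.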 In short, it runs like this:
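Tetracycline-induced HEK293 T-REx D1 line, force-coupled to calcium flux, read with no-wash calcium dye. Compound added after 10 s baseline, read 180 s for agonism, then EC80 dopamine added and read a further 180 s.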

Test [10] in a line: Validation screen for small molecules that induce genotoxicity in human embryonic kidney (HEK293T) cells expressing luciferase-tagged ELG1 (AID 493106). Also: 0% is about no effect. In short, it runs like this:
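HEK293T cells expressing luciferase-tagged ELG1, 2,000 cells/well, exposed to compound 16 hr at 37 °C, 5% CO2. Luciferase read after ONE-Glo, 30 min at room temperature; increased signal indicates genetic stress.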

Test [11] has as its target ATPase family AAA domain-containing protein 5 (Homo sapiens) (UniProt Q96QE3). The test can be described thus: Validation screen for small molecules that inhibit ELG1-dependent DNA repair in human embryonic kidney (HEK293T) cells expressing luciferase-tagged ELG1 (AID 493107).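 Also: cells co-treated with the DNA-damaging agent 5-fluorouridine alongside compound; series mostly up to about 46 µM; % is scaled to controls: 0 for no effect and ±100 for the full control effect; inhibitors lower the ELG1-luciferase luminescence signal; nearly all actives have a fitted effect of over 70% in size.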 An outline of the steps: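 HEK293T cells expressing luciferase-tagged ELG1, 2,000 per well, treated with 5-fluorouridine plus compound for 16 h at 37 C. ONE-Glo luminescence after 30 min at room temperature reports ELG1 reporter level.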

Test [12] addresses Thyrotropin-releasing hormone receptor (Homo sapiens) (UniProt P34981). The test can be described thus: qHTS for Small Molecule Agonists and Allosteric Enhancers of Human TRH Receptor: Validation Screen for Agonists (AID 493127;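 active = calcium activation more than 3 SD above the typical response in the agonist read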; also: 0% is about no effect). The conditions noted are these: TRH receptor agonist cell assay; at 2 µM; stronger effect = higher value. An outline of the steps: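 TRHR cells loaded with fluo-8 calcium dye; FDSS kinetic fluorescence (Ex 480/Em 530) read at 1 s/cycle after 23 nL compound addition. Agonist-mode calcium response recorded before the 10 nM TRH (EC20) addition.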

Test [13] in a line: Nrf2 qHTS screen for inhibitors: Validation (AID 493153; active = well fitted inhibition curve with a large enough effect in the main read-out, with a control signal flat, not every such curve was filed as active). The conditions noted are these: viability change: measured here: cytotoxicity max response. In short, it runs like this:
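A549 cells carrying ARE-firefly luciferase reporter, 5000 cells/well in 5% FBS OPTI-MEM, treated with compound over a concentration series for 18-24 h at 37 C. Luciferase luminescence gave Nrf2 activity; CellTiter-Fluor fluorescence gave viability.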

Test [14] addresses Galactokinase (Homo sapiens) (UniProt P51570). The test can be described thus: qHTS Validation Assay for Inhibitors of Human Galactokinase (GALK) (AID 493189). Also: 0% is about no effect. In short, it runs like this: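 Luminescence from leftover ATP (Kinase-Glo Plus, 10 min) served as read-out after a 1 h room-temperature reaction of 5 nM GALK, 100 uM galactose and 35 uM ATP at pH8.0.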
A short description of test [15]: Validation screen for small molecules that induce DNA re-replication in SW480 colon adenocarcinoma cells (AID 504364). Also: 0% is about no effect. An outline of the steps:
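SW480 cells (250/well) exposed 48 h at 37 C, 5% CO2, then Hoechst-stained 40 min. Nuclear DNA content imaged by fluorescence scanning (405 nm excitation, 500-530 nm emission); re-replication scored as increased nuclei with elevated intensity.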

The target of test [16] is Peptidyl-prolyl cis-trans isomerase NIMA-interacting 1 (Homo sapiens) (UniProt Q13526). Description: qHTS Validation Assay to Find Inhibitors of Pin1 (AID 504536; active = well fitted inhibition curve with a large enough effect in the polarisation, with a control signal flat, not every such curve was filed as active; the % refers to the polarisation;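 also: 0% = full Pin1 enzyme wells and -100% = no-enzyme wells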). In short, it runs like this: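 Fluorescence polarization competition: compounds (titration) displace HiFluor-488-labeled Pin1-1b peptide from Pin1 (0.3 uM final) in pH 7.5 HEPES buffer with DTT, 10 min at room temperature; %Activity normalized to no-enzyme wells, curves fitted.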

For test [17], the target named is Phosphoglycerate kinase, glycosomal (Trypanosoma brucei brucei) (UniProt P07378). The test can be described thus: qHTS Validation Assay to Find Inhibitors of Phosphoglycerate Kinase (AID 504547).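 Also: control wells lack PGK and mark full inhibition.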 An outline of the steps:
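Inhibition of the enzyme is judged by a Kinase-Glo Plus luminescent signal following a one-hour incubation at room temperature. Because 1,3-BPG is unstable, it is made in situ by GAPDH at 100nM final; no-PGK wells define the baseline.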

The target of test [18] is phosphoglycerate mutase (Leishmania major) (UniProt Q4Q090). The test can be described thus: qHTS Validation Assay to Find Inhibitors of Phosphoglycerate Mutase (AID 504548). Also: series mostly up to about 58 µM; % is scaled to controls: 0 for no effect and ±100 for the full control effect. In short, it runs like this:
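Lm PGAM at 1.25 nM final with substrate in 100 mM TEA pH 7.6, 5 mM MgCl2, 0.01% Tween-20; 45 min at room temperature. Kinase-GloPlus added, 10 min, end-point luminescence read.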

Test [19] can be described thus: Inducers of the Endoplasmic Reticulum Stress Response (ERSR) in human glioma: Validation (AID 504836). Also: 0% is about no effect. In short, it runs like this: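 ERSR induction read as luciferase luminescence (Bright-Glo, 10 min at room temperature) in stably transfected human U87-MG glioma cells exposed to compounds for 16 h, using GRP78 as sensor.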

Sequence of ATPase family AAA domain-containing protein 5 (Homo sapiens) (Q96QE3 whole entry, looked up, the tested form may be a part): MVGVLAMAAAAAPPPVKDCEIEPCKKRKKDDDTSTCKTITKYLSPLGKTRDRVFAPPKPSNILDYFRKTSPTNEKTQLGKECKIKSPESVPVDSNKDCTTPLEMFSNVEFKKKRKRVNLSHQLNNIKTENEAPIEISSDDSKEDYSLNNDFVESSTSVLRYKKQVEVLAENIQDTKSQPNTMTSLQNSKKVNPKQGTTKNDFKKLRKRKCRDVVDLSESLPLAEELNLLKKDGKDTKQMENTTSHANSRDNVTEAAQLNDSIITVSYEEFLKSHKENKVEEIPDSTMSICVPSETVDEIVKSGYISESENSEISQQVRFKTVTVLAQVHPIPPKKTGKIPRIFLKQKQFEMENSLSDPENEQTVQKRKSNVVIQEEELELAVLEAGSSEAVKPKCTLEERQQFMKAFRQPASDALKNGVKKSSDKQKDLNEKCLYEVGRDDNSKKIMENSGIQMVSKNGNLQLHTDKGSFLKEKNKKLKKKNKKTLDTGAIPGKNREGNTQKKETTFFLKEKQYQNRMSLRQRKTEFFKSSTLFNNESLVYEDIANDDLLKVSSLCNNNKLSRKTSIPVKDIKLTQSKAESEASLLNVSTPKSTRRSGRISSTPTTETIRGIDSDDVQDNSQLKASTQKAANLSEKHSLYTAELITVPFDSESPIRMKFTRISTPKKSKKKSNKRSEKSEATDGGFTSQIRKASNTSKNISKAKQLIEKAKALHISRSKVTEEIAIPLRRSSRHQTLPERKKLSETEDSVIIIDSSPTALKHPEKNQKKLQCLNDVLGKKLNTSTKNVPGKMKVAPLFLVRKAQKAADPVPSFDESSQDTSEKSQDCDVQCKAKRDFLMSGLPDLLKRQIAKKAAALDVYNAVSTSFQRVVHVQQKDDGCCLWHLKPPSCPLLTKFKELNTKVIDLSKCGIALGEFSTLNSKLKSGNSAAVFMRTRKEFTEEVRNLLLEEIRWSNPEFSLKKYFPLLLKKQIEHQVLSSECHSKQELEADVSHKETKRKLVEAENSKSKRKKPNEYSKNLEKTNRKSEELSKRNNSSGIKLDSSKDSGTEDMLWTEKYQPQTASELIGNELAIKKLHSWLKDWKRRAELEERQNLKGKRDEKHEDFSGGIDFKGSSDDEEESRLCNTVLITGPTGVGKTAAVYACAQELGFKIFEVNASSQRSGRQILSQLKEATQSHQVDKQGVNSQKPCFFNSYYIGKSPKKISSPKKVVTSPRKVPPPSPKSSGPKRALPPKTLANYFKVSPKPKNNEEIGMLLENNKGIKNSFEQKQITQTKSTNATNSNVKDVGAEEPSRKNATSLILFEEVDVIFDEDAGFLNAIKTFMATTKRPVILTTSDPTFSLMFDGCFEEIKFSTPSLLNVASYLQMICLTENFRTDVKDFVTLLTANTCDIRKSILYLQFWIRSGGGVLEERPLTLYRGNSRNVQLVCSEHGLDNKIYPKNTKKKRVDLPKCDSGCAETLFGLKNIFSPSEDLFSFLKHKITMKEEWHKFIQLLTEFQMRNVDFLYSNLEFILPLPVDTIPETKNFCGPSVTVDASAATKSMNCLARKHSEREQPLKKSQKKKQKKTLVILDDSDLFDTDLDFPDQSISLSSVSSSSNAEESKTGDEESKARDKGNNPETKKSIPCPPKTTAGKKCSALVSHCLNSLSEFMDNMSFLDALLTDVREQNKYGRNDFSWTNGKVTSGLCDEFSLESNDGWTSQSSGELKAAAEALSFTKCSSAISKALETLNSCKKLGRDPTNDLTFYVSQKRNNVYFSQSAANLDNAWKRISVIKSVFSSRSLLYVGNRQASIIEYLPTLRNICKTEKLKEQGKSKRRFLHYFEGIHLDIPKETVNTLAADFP
Sequence of Galactokinase (Homo sapiens) (P51570 whole entry, looked up): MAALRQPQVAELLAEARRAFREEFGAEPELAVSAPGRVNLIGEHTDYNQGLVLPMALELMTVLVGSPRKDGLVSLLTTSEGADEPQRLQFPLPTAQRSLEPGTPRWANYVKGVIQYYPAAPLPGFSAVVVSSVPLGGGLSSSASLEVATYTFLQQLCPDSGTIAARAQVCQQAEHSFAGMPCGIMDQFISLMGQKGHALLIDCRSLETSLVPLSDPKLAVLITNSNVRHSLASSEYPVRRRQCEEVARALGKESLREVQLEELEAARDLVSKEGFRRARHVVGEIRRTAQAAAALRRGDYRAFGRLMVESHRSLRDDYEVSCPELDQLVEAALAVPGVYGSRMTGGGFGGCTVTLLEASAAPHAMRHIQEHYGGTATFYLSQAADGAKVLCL
Sequence of ATP-dependent 6-phosphofructokinase (Trypanosoma brucei brucei) (O15648 whole entry, looked up): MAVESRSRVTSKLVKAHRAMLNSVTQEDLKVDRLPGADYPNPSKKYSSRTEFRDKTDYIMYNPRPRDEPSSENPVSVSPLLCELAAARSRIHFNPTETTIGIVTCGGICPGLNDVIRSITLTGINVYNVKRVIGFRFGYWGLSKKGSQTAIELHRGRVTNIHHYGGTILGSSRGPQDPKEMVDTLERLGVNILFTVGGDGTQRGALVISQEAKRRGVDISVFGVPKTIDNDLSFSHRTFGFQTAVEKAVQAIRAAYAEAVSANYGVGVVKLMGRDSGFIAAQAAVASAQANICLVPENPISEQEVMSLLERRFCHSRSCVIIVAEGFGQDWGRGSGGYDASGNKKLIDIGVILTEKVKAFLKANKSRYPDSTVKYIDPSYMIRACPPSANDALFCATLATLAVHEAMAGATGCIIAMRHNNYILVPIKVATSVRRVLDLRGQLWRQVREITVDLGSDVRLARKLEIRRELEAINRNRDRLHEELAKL

For the compound `c1ccc2c(c1)sc1ccccc12`, the outcome in test [1] was inactive.

As to `O=P1(N(CCCl)CCCl)NCCCO1` (stereo unspecified), the Potency entry in [2] and in test [7] was “inactive” throughout. Moreover, in test [3], the Potency is 6 nM (active). For the same compound, the compound was classed as inactive in test [4], in test [5], in [6], in [8], in test [9] and in test [10]. Moreover, the call in test [11], in [13], in test [14], in test [15], in test [16] and in test [17] was inactive. Further, the call in test [18] and in test [19] was inactive. Further, in test [12], the activation is -0.25% (inactive). The viability change in test [13] was -1.15%.

As for `O=C(CCCN1CCC2(CC1)C(=O)NCN2c1ccccc1)c1ccc(F)cc1`, the Potency result in [2] was “inactive”. For the same compound, the compound was classed as inactive in [4], in [6], in test [8], in test [10], in [14] and in test [15]. Further, the compound was called inactive in test [16], in [17] and in test [18]. The Potency in [7] is 12.6 µM (active).

Take `C[C@]12CCC(=O)C=C1CC[C@@H]1[C@@H]2CC[C@]2(C)C(=O)CC[C@@H]12`: the Potency result in test [2] is “inactive”. The result in [5], in [6], in test [1], in test [14] and in test [15] was inactive. Further, the activation in test [12] was 2.12% (inactive).

For `O=C(Nc1ccc(Br)cc1)c1cc(Br)cc(Br)c1O`, in [1], the outcome was inactive.

Turning to `Nc1nc(N)nc(NC2CC2)n1`, the compound was called inactive in test [1].

Regarding `O=c1[nH]oc2c1CCNC2`, the Potency result in test [2], in test [3] and in test [7] was “inactive” throughout. Also, the result in test [4], in test [5], in [6], in test [8], in test [9] and in [10] was inactive. In addition, the result in test [11], in [13], in [15], in test [16], in [17] and in [18] was inactive. For the same compound, the compound was called inactive in test [19]. In [13], the viability change was -2.38%.

On to `Cc1nnc2n1-c1ccc(Cl)cc1C(c1ccccc1Cl)=NC2`, for which the compound was called inactive in test [1].

For `NC(=O)c1cc([N+](=O)[O-])cc([N+](=O)[O-])c1`, the compound was called inactive in test [1].

Turning to `O=C(O)CCCc1ccc(N(CCCl)CCCl)cc1`, the Potency entry in test [2], in test [3] and in test [7] was “inactive” each time. Besides, the outcome in test [4], in test [5], in test [6], in test [8], in [9] and in test [10] was inactive. For the same compound, the call in test [11], in test [14], in [15], in [16], in test [17] and in test [18] was inactive. Moreover, the outcome in test [19] was inactive. Further, the activation in [12] is -4.56% (inactive).
